Calls of active or inactive are those of the source.

Here are results for 5 compounds from PubChem BioAssay.

Test [1] in a line: small molecules captured by biotinylated probe aFSTL3 – biochemical, small-molecule microarray, fluorescence 635/667, stem cell growth factor project, primary screen (AID 1064).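 Also: measures binding of the biotinylated anti-FSTL3 antibody to printed compounds.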 Particulars: higher = more signal.
Test [2] can be described thus: binders from COS7 lysate, DM2A8 probe, primary screen, torsin A project, cell lysate, small-molecule microarray, fluorescence 635/667 (AID 1065). As to conditions: higher = more signal, COS7 lysate expressing mutant human TOR1A.
Test [3] is described as follows: small molecules captured by biotinylated probe aFGF2 – biochemical, small-molecule microarray, fluorescence 635/667, stem cell growth factor project, primary screen (AID 1067).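 Also: measures binding of biotinylated aFGF2 protein to printed compounds on slides; z-score merges feature fluorescence and signal-to-noise across triplicate slides.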 As to conditions: higher = more signal.
A short description of test [4]: small molecules captured by biotinylated probe aFGF10 – biochemical, small-molecule microarray, fluorescence 635/667, stem cell growth factor project, primary screen (AID 1071).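 Also: score merges 667 nm spot intensity and signal to noise from triplicate slides.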 As to conditions: higher = more signal.
Test [5] concerns the target Neurogenic locus notch homolog protein 2 (Homo sapiens) (UniProt Q04721). In words: small molecules binding Notch2 protein – biochemical, small-molecule microarray, 635 nm fluorescence, stem cell growth factors, primary screen (AID 1073). Particulars: higher = more signal.
For test [6], the target named is Pro-neuregulin-1, membrane-bound isoform (Homo sapiens) (UniProt Q02297). In words: small molecules binding neuregulin-1 protein – biochemical, small-molecule microarray, fluorescence 635/667, psychiatric disease protein project, primary screen (AID 1075).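 Also: score combines 667 nm spot fluorescence with signal to noise.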 Particulars: NRG1 binding, 635 nm fluorescence, higher = more signal.
Chain of Pro-neuregulin-1, membrane-bound isoform (Homo sapiens) (Q02297 whole entry, looked up, the tested form may be a part, canonical isoform): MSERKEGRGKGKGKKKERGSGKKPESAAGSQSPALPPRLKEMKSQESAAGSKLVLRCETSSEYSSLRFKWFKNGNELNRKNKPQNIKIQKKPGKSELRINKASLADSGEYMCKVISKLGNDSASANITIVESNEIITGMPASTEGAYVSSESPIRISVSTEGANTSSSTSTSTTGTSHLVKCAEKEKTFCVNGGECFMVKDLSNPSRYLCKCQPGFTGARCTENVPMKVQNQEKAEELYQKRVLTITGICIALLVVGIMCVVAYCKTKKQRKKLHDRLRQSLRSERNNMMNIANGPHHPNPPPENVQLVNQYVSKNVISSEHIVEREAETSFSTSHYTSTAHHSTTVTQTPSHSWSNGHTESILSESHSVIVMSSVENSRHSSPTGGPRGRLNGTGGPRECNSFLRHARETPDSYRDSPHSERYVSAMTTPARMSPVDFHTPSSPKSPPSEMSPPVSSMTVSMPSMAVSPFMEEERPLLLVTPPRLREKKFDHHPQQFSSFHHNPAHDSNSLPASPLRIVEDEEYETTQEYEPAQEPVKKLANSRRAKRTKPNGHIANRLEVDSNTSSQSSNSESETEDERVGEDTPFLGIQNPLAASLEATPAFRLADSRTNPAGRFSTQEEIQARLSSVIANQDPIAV
The test system of test [7] is Neuregulin-1 EGF-like domain. Description: small molecules binding NRG1 EGF domain – biochemical, small-molecule microarray, 635 nm fluorescence, primary screen (AID 1081).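 Also: binding of the protein to compounds printed on small-molecule microarray slides.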 Particulars: higher = more signal.
Test [8] is described as follows: FRG1 expression reporter modulators in myotubes – cell-based, C2C12 myotubes, firefly/Renilla luciferase, luminescence, FRG1 inhibition for FSHD, primary screen (AID 1084). Particulars: FRG1 promoter luciferase, higher = more signal, called active from +8 up or from −8 down.
Test [9] in a line: small molecules captured by biotinylated probe aFST – biochemical, small-molecule microarray, fluorescence 635/667, stem cell growth factor project, primary screen (AID 1086).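 Also: score merges 667 nm fluorescence with signal-to-noise of each printed compound spot.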 Particulars: higher = more signal.
Test [10] is described as follows: binders of probe aHhip on microarray, primary screen, stem cell growth factor project, biochemical, small-molecule microarray, fluorescence 635/667 (AID 1087).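 Also: score merges spot fluorescence at 667nm with spot signal to noise ratio.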 Particulars: higher = more signal.
The subject of test [11] is PRMT1 (protein arginine N-methyltransferase 1). In words: small molecules binding arginine methyltransferase PRMT1 – biochemical, small-molecule microarray, 635 nm fluorescence, primary screen (AID 1088).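 Also: binding of Prmt1 protein to compounds spotted on small-molecule microarray slides.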 As to conditions: higher = more signal.
Test [12] in a line: growth effects on S. cerevisiae YJM789 – YJM789 clinical isolate, OD600, 24 h, basal, primary screen (AID 1089).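 Also: growth of clinical yeast isolate S. cerevisiae YJM 789 seeded 1000 cells per well; test concentration not given here.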 Particulars: higher = more signal, called active from +8 up or from −8 down.
The nature of test [13]: S. pombe growth modifiers, basal conditions – strain 972, OD600, 24 h, no modulator, primary screen (AID 1090).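 Also: basal condition with compound alone and no growth modifier present; test concentration not given here.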 Particulars: S. pombe 972 growth, higher = more signal, called active from +8 up or from −8 down.
Test [14] can be described thus: budding yeast growth modifiers under rapamycin – strain BY4716, OD600, 96 h, primary screen (AID 1091). Also: test concentration not given here. Particulars: S. cerevisiae BY4716 + rapamycin, higher = more signal, called active from +8 up or from −8 down.
In test [15] the target is Torsin-1A-interacting protein 2 (Homo sapiens) (UniProt Q8NFQ8). Description: small molecules binding lysate-expressed LULL1 – cell lysate, human LULL1 lysate, 635/667 nm fluorescence, primary screen (AID 1092).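 Also: probe is lysate of COS7 cells overexpressing human LULL1; score merges per-feature 667 nm fluorescence with signal-to-noise.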 As to conditions: small-molecule microarray, hLULL1 lysate binding, 635 nm fluorescence; higher = more signal.
Chain of Torsin-1A-interacting protein 2 (Homo sapiens) (Q8NFQ8 whole entry, looked up): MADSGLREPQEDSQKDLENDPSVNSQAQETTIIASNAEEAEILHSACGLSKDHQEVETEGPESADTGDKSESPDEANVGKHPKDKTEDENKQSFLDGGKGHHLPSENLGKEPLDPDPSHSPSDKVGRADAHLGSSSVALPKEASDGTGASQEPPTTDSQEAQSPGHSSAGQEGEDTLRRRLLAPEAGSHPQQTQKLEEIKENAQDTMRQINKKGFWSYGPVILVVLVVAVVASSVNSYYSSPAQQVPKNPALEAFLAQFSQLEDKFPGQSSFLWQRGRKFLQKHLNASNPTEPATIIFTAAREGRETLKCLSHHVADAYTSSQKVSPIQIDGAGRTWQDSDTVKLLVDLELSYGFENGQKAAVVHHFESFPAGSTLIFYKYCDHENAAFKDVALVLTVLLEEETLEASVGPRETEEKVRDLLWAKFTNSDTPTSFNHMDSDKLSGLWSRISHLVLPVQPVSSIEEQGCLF
The nature of test [16]: optical density change of DRC41 E. coli – strain DRC41, OD650, 24 h, E. coli filamentation project, primary screen (AID 1093).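 Also: MC1000 strain lacking acrAB efflux and sulA so SOS filamentation is blocked; test concentration not given here.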 As to conditions: E. coli DRC41 growth, higher = more signal, called active from +8 up or from −8 down.
Test [17] can be described thus: probe aLefty2 binding to arrayed compounds – biochemical, biotinylated probe, 635/667 nm fluorescence, primary screen (AID 1094).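 Also: score merges spot fluorescence near 667 nm with spot signal-to-noise ratio.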 As to conditions: small-molecule microarray, higher = more signal.
The test system of test [18] is Noggin (protein binding on small-molecule microarray). In words: small molecules binding Noggin protein – biochemical, 635/667 nm fluorescence, primary screen (AID 1095).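 Also: score merges 667 nm feature fluorescence with signal to noise over triplicate slides.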 As to conditions: 635 nm fluorescence, higher = more signal.
Test [19] has as its target Neurogenic locus notch homolog protein 3 (Homo sapiens) (UniProt Q9UM47). In words: small molecules binding NOTCH3 protein – biochemical, 635/667 nm fluorescence, primary screen (AID 1096). As to conditions: small-molecule microarray, 635 nm fluorescence, higher = more signal.
Test [20] is described as follows: probe aEGFR binding to arrayed compounds – biochemical, biotinylated probe, 635/667 nm fluorescence, primary screen (AID 1097).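 Also: probe is a biotinylated anti-EGFR antibody binding compounds printed on slides; score combines fluorescence near 667 nm and signal to noise of each spot.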 As to conditions: small-molecule microarray, higher = more signal.

Chain of Neurogenic locus notch homolog protein 3 (Homo sapiens) (Q9UM47 whole entry, looked up): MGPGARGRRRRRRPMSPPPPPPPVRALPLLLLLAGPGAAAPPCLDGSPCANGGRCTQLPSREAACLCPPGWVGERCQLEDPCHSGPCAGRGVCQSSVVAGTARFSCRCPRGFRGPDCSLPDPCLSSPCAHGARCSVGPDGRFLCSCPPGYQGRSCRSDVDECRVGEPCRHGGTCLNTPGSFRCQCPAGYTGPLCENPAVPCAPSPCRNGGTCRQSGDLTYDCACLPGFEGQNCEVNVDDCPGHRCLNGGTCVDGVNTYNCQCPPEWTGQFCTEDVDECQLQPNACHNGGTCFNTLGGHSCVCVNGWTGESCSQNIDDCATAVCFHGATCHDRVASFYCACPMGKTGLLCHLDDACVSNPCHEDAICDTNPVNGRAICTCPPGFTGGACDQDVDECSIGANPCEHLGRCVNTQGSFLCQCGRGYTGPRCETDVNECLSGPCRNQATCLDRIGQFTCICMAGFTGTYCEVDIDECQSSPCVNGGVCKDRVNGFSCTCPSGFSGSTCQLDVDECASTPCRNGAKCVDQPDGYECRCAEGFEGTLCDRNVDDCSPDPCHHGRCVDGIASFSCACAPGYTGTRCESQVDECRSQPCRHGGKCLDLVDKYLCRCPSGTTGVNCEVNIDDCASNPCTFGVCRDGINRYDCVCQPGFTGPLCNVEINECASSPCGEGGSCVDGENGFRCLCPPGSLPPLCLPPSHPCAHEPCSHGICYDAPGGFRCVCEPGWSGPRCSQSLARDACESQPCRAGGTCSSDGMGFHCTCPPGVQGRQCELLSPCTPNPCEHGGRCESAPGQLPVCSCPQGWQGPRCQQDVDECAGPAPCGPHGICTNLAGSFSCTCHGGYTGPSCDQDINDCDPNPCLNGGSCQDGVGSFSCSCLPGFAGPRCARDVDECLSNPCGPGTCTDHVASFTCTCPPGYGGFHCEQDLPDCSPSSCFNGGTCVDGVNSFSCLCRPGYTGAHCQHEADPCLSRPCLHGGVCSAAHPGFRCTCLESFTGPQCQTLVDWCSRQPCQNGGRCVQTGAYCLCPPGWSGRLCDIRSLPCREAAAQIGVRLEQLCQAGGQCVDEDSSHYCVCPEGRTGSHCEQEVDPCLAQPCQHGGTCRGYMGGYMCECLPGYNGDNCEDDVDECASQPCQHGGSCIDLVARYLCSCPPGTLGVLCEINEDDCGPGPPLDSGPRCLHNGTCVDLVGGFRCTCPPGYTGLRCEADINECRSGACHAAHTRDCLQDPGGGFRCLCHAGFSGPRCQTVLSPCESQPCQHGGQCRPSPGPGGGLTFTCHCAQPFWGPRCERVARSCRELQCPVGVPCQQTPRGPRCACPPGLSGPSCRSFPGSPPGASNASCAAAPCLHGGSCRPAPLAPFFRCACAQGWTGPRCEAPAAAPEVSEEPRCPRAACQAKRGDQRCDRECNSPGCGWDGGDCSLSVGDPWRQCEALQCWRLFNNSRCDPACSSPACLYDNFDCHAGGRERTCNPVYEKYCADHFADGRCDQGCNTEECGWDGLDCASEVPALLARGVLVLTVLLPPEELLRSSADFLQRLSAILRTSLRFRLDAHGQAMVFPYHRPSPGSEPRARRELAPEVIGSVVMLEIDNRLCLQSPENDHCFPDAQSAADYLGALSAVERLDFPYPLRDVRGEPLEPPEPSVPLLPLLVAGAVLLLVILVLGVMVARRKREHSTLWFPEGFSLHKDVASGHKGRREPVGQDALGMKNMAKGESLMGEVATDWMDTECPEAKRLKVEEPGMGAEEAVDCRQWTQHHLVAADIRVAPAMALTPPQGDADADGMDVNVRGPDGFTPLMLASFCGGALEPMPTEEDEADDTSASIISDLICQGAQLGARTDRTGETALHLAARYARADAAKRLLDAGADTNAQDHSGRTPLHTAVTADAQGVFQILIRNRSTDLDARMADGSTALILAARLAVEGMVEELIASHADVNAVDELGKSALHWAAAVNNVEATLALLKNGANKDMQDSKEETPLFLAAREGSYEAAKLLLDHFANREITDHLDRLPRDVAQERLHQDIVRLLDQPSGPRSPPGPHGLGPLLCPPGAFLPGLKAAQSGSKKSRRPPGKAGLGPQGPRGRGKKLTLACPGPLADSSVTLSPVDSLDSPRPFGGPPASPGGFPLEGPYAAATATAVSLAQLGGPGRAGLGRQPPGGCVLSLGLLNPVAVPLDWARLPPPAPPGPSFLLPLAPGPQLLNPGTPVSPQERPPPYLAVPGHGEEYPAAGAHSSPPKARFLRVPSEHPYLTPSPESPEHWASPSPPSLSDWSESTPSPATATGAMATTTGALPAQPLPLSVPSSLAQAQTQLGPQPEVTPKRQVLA

As to `CCC(CC)C(O)C1C=CC2C(=O)N(c3ccccc3)C(=O)C2N1Nc1ccc([N+](=O)[O-])cc1` (stereo not given), the composite z-score was 0.453 in test [1]; -0.0903 in [2]; 0.22 in [3]; 0.848 in test [4]; 1.56 in test [5]; 1.07 in [6]. Further, the composite z-score in test [7] turned out to be 1.26; in test [9] it was 0.944; in test [10], 0.327; in test [11] it was 1.53; in [15] it was 3; in test [17], 0.323. Also, the values for the composite z-score in test [18], in test [19] and in [20] were 0.0809, 1.07 and 0.277, respectively. Also, the z-score in test [8] was -1.91 (inactive); in [12], -0.255 (inactive); in test [13], 1.27 (inactive); in test [14], 1.28 (inactive); in [16], -0.27 (inactive).

With `O=C1C2C=CC(C(O)c3ccc4c(c3)OCO4)N(Nc3ccccc3)C2C(=O)N1c1ccccc1` (stereo not given), the composite z-score in test [1] is 0.154; in [2] it was -0.186; in [3] it was 0.0917; in [4], 0.847; in test [5] it was 1.55; in [6] it was 1.46. Also, the composite z-score was 1.09 in [7]; 1.38 in test [9]; -0.204 in test [10]; 1.46 in test [11]; 3.05 in test [15]; 0.266 in test [17]. Moreover, the figures for the composite z-score in test [18], in test [19] and in [20] were -0.0526, 1.1 and 0.11, respectively. Besides, the z-score is -0.545 (inactive) in test [8]; -0.293 (inactive) in test [12]; 0.292 (inactive) in test [13]; 0.593 (inactive) in test [14]; -0.784 (inactive) in test [16].

Regarding `COCCOC(=O)N1C(=O)[C@@]2(c3cc(C#CCC(C(=O)OC)C(=O)OC)ccc31)[C@H](C(=O)NC[C@H](O)c1ccccc1)[C@H]1C(=O)O[C@H](c3ccccc3)[C@H](c3ccccc3)N1[C@@H]2c1ccc(OCCO)cc1`, the composite z-score is -0.341 in [1]; 0.0051 in test [2]; -0.113 in test [3]; 0.245 in [4]; 0.917 in [5]; 0.161 in [6]. Moreover, the composite z-score is 1.23 in [7]; 0.5 in [9]; -0.0994 in test [10]; 1.56 in test [11]; 2.08 in test [15]; -0.109 in test [17]. For the same compound, the composite z-score in test [18] is 1.69; in [19], 1.04; in test [20], 0.0097. The z-score is 0.856 (inactive) in [8]; 2.22 (inactive) in [12]; 2.7 (inactive) in test [13]; 7 (inactive) in test [14]; 0.6 (inactive) in test [16].

With `[N-]=[N+]=Nc1ccccc1C[C@]1(C(=O)NCc2ccccc2)COC(c2ccc(OCCCO)cc2)=N1`, the composite z-score was 0.191 in [1]; 0.666 in [2]; 0.113 in test [3]; 1.27 in [4]; 0.777 in test [5]; 1.24 in [6]. The composite z-score is 1.21 in test [7]; 0.892 in [9]; -0.207 in test [10]; 1.32 in [11]; 3.33 in [15]; 0.0573 in test [17]. Moreover, the composite z-score was 0.544 in test [18], 1.08 in [19] and -0.0669 in test [20]. Moreover, the z-score was -1.36 (inactive) in test [8]; 1.04 (inactive) in test [12]; 0.184 (inactive) in test [13]; 32.1 (active) in test [14]; 1.04 (inactive) in test [16].

As for `CN1C(=O)C2C=CC(C(O)c3cc(C(F)(F)F)cc(C(F)(F)F)c3)N(Nc3ccccc3)C2C1=O` (stereo not given), the composite z-score in test [1] is -0.481; in test [2], -0.229; in test [3], -0.0656; in test [4] it was 0.05; in test [5], 0.245; in test [6], 0.862. For the same compound, the composite z-score was 1.25 in test [7]; -0.106 in [9]; -0.0994 in [10]; 0.237 in test [11]; 3.85 in [15]; -0.194 in [17]. For the same compound, the composite z-score in [18] was 0.325; in test [19] it was 0.377; in test [20], -0.155. Further, the z-score was 0.715 (inactive) in [8]; -0.506 (inactive) in test [12]; -0.714 (inactive) in [13]; -0.785 (inactive) in [14]; -0.565 (inactive) in [16].
